A short description of experiment [1]: Tanguay_ZF_120hpf_SWIM_legacy: (Legacy) Oregon State University Tanguay Lab 120 Hour Post-fertilization zebrafish Assay for Swim Bladder Malformation (AID 2283654).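 Also: swim bladder malformation in each larva scored yes or no under brightfield.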 The essentials: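 Dechorionated wild-type Tropical 5D zebrafish embryos, one per well from 6 hpf, were statically exposed at 28C until 120 hpf in 0.64% DMSO. Swim bladder malformation scored as present/absent by brightfield microscopy; not scored in dead larvae.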

The nature of experiment [2]: Tanguay_ZF_120hpf_TRUN_legacy: (Legacy) Oregon State University Tanguay Lab 120 Hour Post-fertilization zebrafish Assay for Truncated Body (AID 2283655). The essentials:
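Single dechorionated zebrafish embryos received test chemical from 6 hpf in 0.64% DMSO, kept at 28C. At 120 hpf, brightfield inspection noted any truncated body.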

Experiment [3] in a line: Tanguay_ZF_120hpf_NC_legacy: (Legacy) Oregon State University Tanguay Lab 120 Hour Post-fertilization zebrafish Assay for Notochord and Tail Malformation (AID 2283656). In short, it runs like this:
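Dechorionated Tropical 5D wild-type zebrafish embryos, one per well from 6 hpf, statically exposed to 120 hpf at 28C in 0.64% DMSO final. Notochord distortion scored present/absent by brightfield; dead embryos excluded.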

A short description of experiment [4]: Tanguay_ZF_120hpf_TR_legacy: (Legacy) Oregon State University Tanguay Lab 120 Hour Post-fertilization zebrafish Assay for Touch Response (AID 2283667). The essentials:
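Tropical 5D wild-type zebrafish embryos statically exposed to 120 hpf at 28°C, sealed and dark-covered, 0.64% DMSO final; touch response scored as present/absent by brightfield microscopy at 120 hpf. Trimethyltin chloride 5 uM positive control; dead embryos not scored.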

Experiment [5] is described as follows: CCTE_Padilla_ZF_144hpf_TERATOSCORE: (Legacy) CCTE's 144 Hour Post-fertilization zebrafish Assay Teratoscore, Padilla Lab (AID 2283679; active = hit-call score of the fitted dose curve at least 0.9, where 1 is the maximum; inactive = score below 0.9;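 as to AC50: zebrafish embryos with chorions exposed by immersion from 6-8 hpf to 5 dpf with daily renewal; teratogenicity score from eye scoring of death hatching and malformations at 144 hpf; higher score means more developmental defects relative to DMSO baseline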). In short, it runs like this:
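Larvae scored by eye at 144 hpf for death, hatching and malformations after a day in clean Hanks'. Before that, daily-renewed exposure at 80 uM (0.4% DMSO, 26C) from roughly 6-8 hpf through 5 dpf, 4 embryos per chemical.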

Experiment [6] relates to Thyroperoxidase (TPO), gene 54314. Description: CCTE_Simmons_AUR_rTPO: CCTE's Amplex UltraRed Assay for Thyroperoxidase (TPO) Inhibition, Simmons Lab (AID 2283662).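 As to AC50: potency for loss of signal meaning inhibition of peroxidase activity.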 The essentials: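 Rat thyroid microsomal TPO + 25 uM AUR in 200 mM K phosphate; cpd 5 nM–87.5 uM [final], 8 conc, 0.5% DMSO; 300 uM H2O2 starts rxn; 37C dark 30 min; endpoint FI 544/590 nm; n=3.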
Experiment [7] can be described thus: CCTE_Simmons_CellTiterGLO_HEK293T: Viability Assessment in CCTE's Assays for Thyroperoxidase (TPO) Inhibition, Simmons Lab (AID 2283665).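 As to AC50: cells exposed to compound for 24 h before readout; actives reduce ATP signal below DMSO vehicle meaning cytotoxicity.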 In short, it runs like this: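 HEK293T cells in DMEM with 1% FBS, dosed 24 h at 37C with 8 concentrations, 5 nM–87.5 uM final, 0.5% DMSO. ATP measured by CellTiter Glo luminescence; loss of signal vs DMSO, three biological replicates.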
In general terms: ATP-based viability assays read luminescence as a measure of living cells.

Read-out in experiment [8]: solute carrier (SLC10A1), SLC10A1 (gene 6554)
Description: LTEA_HepaRG_SLC10A1: Life Technologies and Expression Analysis (LTEA) Assay for solute carrier (SLC10A1) using HepaRG (AID 2283657; active = hit-call score of the fitted dose curve at least 0.9, where 1 is the maximum; inactive = score below 0.9). The conditions noted are these: mRNA level, 48 h; actives raise or lower the signal. In short, it runs like this: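 HepaRG cells (single lot) exposed 48 h in serum-free induction medium, 8-point half-log series from 100 uM top in 0.5% DMSO, duplicate. SLC10A1 mRNA by qRT-PCR normalised to ACTB, GAPDH, POLR2A; bidirectional fit versus DMSO.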

Read-out in experiment [9]: matrix metalloproteinase-1 (MMP1), MMP1 (gene 4312)
Description: LTEA_HepaRG_MMP1: Life Technologies and Expression Analysis (LTEA) Assay for matrix metalloproteinase-1 (MMP1) using HepaRG (AID 2283658; active = hit-call score of the fitted dose curve at least 0.9, where 1 is the maximum; inactive = score below 0.9). The conditions noted are these: mRNA level, 48 h; actives raise or lower the signal. The method, then: LTEA_HepaRG is a cell based, multiplexed-readout assay that uses HepaRG, a human liver cell line, with measurements taken at 48 hours after chemical dosing on a 96-well plate.LTEA_HepaRG_MMP1 is one of 102 assay component(s) measured in the LTEA HepaRG cell culture assay. It is a marker of Fibrosis.Data from the assay component LTEA_HepaRG_MMP1 was analyzed into 1 endpoint. This assay endpoint, LTEA_HepaRG_MMP1, was analyzed with bidirectional fitting relative to DMSO as the negative control and baseline of activity. Using a type of inducible reporter, measures of mRNA induction for gain or loss-of-signal activity can be used to understand regulation of transcription factor activity. To generalize the intended target to other relatable targets, this assay endpoint is annotated to the protease intended target family, where the subfamily is matrix metalloproteinase.
A total of 1060 chemcials from the ToxCast library were tested in eight-point concentration-response experiments. Cell culture and cytotoxicity assays were conducted at Thermo Fisher Scientific's Custom Services facility (Madison, WI). […] Fluidigm's 96.96 Dynamic ArrayTM (Fluidigm, Amsterdam, the Netherlands) technology was used for gene expression analyses by quantitative reverse transcription polymerase chain reaction (qRT-PCR, performed by Quintiles/Expression Analysis, Durham, NC)89. […]

Read-out in experiment [10]: Cytochrome P450 (CYP24A1_1), CYP24A1 (gene 1591)
Description: LTEA_HepaRG_CYP24A1_1: Life Technologies and Expression Analysis (LTEA) Assay for Cytochrome P450 (CYP24A1_1) using HepaRG (AID 2283671; active = hit-call score of the fitted dose curve at least 0.9, where 1 is the maximum; inactive = score below 0.9). The conditions noted are these: mRNA level, 48 h; actives raise or lower the signal. In short, it runs like this: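 Differentiated human HepaRG cells in serum-free induction medium, exposed 48 h in duplicate to eight half-log concentrations from 100 uM top, 0.5% DMSO. Transcript measured by TaqMan qRT-PCR, normalised to ACTB, GAPDH, POLR2A; bidirectional fitting versus DMSO.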

Structures are written as SMILES. Records with an inconclusive call do not appear. Activity calls are given as the source filed them. The calls were made as follows, unless noted: active = hit-call score of the fitted dose curve at least 0.9, where 1 is the maximum; inconclusive = response in the unintended direction; inactive = score below 0.9.

What is called AC50 is the concentration giving half of the maximal activity seen. Take `ClC(Cl)c1ccccc1`: the compound was called inactive in experiment [1], in experiment [2], in [3] and in experiment [4]. For the same compound, the AC50 in experiment [5] was 14.7 µM (active).

For `CCOP(=S)(Oc1ccc([N+](=O)[O-])cc1)c1ccccc1` (stereo not given), the outcome in experiment [1], in [2], in experiment [3], in experiment [7] and in [4] was inactive. The AC50 was 10.2 µM (active) in experiment [6] and 1.19 µM (active) in experiment [5].

For `CC(Cc1ccc(OCC(=O)O)cc1)NCC(O)c1csc(C(F)(F)F)n1` (stereo not given), the outcome in experiment [1], in experiment [2], in experiment [3] and in experiment [4] was inactive.

As to `O=C(O)C1C(C(=O)O)C2(Cl)C(Cl)=C(Cl)C1(Cl)C2(Cl)Cl` (stereo not given), the call in [1], in experiment [2], in experiment [3] and in experiment [4] was inactive.

`CCC(C)(C)c1ccc(O)cc1`: the AC50 in [1] is 47.2 µM (active); in experiment [2], 31.6 µM (active); in experiment [3], 47.9 µM (active); in experiment [6] it was 4.91 µM (active); in experiment [7], 28.1 µM (active); in experiment [4], 48.3 µM (active). Besides, the half-maximal activity concentration (AC50) in experiment [5] was 14.2 µM (active).

Take `CCOS(=O)(=O)OCC`: the call in experiment [1], in experiment [2], in [3] and in experiment [4] was inactive.

With `O=P1(N(CCCl)CCCl)NCCCO1` (stereo not given), the result in [1], in experiment [2] and in [3] was inactive.

Consider `CCCCCCCc1ccc(O)cc1`, for which the compound was classed as inactive in [1], in [2], in experiment [3] and in experiment [4]. In addition, the figures for the concentration at half-maximal activity (AC50) in experiment [6], in [7] and in experiment [5] were 10.2 µM (active), 10.1 µM (active) and 6.11 µM (active), respectively.

As to `CC(C)(C)c1ccc(O)cc1`, the call in [1], in experiment [2], in experiment [3] and in experiment [4] was inactive. Also, the AC50 in experiment [6] was 2.73 µM (active); in experiment [7] it was 57.4 µM (active); in experiment [5], 57.8 µM (active).

As to `CC(Cl)(Cl)C(=O)O`, the call in experiment [1], in [2], in experiment [3] and in experiment [4] was inactive.

On to `Cc1cccc(N)c1`, for which the result in experiment [1], in experiment [2], in experiment [3], in experiment [7] and in experiment [5] was inactive. The AC50 in [6] is 0.268 µM (active).

For the compound `Cc1ccc(O)cc1C`, the compound was called inactive in experiment [1], in experiment [2], in [3] and in [4].

As for `CSC(C)(C)C=NO`, the outcome in [1], in experiment [2], in [3] and in [4] was inactive.

For `Nc1cc2c3c(c1)C(c1ccccc1)=N[C@@H](NC(=O)c1cccnc1)C(=O)N3CC2`, the call in [1], in experiment [2], in experiment [3], in experiment [7] and in experiment [4] was inactive. The AC50 in experiment [6] was 23.1 µM (active).

In the case of `CCOP(=S)(OCC)SCSCC`, the compound was called inactive in experiment [1], in [2], in experiment [3], in [4] and in experiment [5]. Moreover, the AC50 in experiment [6] was 20.5 µM (active); in [7], 13.6 µM (active).

As to `Nc1ccc2ccccc2c1`, the call in [1], in [2], in experiment [3] and in experiment [7] was inactive. In addition, the results for the AC50 in [6] and in experiment [5] were 0.34 µM (active) and 42.1 µM (active), respectively.

Turning to `CC(C)(C)OOC(C)(C)C`, the compound was classed as inactive in experiment [1], in experiment [2], in [3], in [8], in [9] and in experiment [10].

Turning to `c1ccc(OP(Oc2ccccc2)Oc2ccccc2)cc1`, the compound was classed as inactive in experiment [1], in experiment [2], in [3], in experiment [7] and in experiment [4]. Besides, in experiment [6], the AC50 was 8.68 µM (active).

For `CCN(CC)c1ccccc1`, the call in experiment [1], in [2], in [3] and in [4] was inactive.

On to `COCCOCCO`, for which the compound was called inactive in experiment [1], in experiment [2], in experiment [3] and in experiment [4].

Turning to `CCC1(c2ccccc2)C(=O)N=C(O)NC1=O` (stereo not given), the outcome in experiment [1], in experiment [2], in experiment [3], in experiment [6], in [7] and in experiment [4] was inactive.

Regarding `CCOc1ccc(C(C)(C)COCc2cccc(Oc3ccccc3)c2)cc1`, the compound was called inactive in [1], in experiment [2] and in experiment [3].

For `Cc1ccc(N)cc1N`, the compound was classed as inactive in experiment [1], in [2], in experiment [3], in [7] and in experiment [4]. Moreover, the AC50 in [6] is 9.92 µM (active).

Values taken from PubChem BioAssay (EPA / NIEHS).
